The values below come from the supplement of paper PMC12636033.

± gives the standard deviation of the averaged measurements. Over roughly 33,000 sequences, “E-score (rank enrichment, -0.5 to 0.5)” has its median near -0.0075; the highest 2% begin near 0.23. This is one part of a sample in which the highest values are shown more often than they occur.

In this assay the test system is WT Max(13-93) synthetic (M65Nle). Briefly: PBM 8-mer E-score (E-score (rank enrichment, -0.5 to 0.5)); higher = stronger preferential binding. How it is done:
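Protein binding microarray (universal PBM chip covering all 10-mers in fixed probe flanks) with chemically synthesized human Max(13-93) bHLH-LZ analogs (not full-length Max) bearing noncanonical residues (hArg, Tha, Aib, Nle at 65) and aromatic Cys staples. Read-out per 8-mer (and its reverse complement): E-score (rank-based enrichment, -0.5 to 0.5) and Z-score of median probe intensity.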
Consider AATACCAA, for which the “PBM 8-mer E-score” value was 0.0858 ± 0.08.
With GTATAAAA, the “PBM 8-mer E-score” value is 0.2289 ± 0.0018.
As to TATACACA, the “PBM 8-mer E-score” value stood at 0.0996 ± 0.085.
The figure for GGAGTGCC is -0.11 ± 0.012.
Consider CGCTGCGC, for which the “PBM 8-mer E-score” value was -0.152 ± 0.14.
Take CTCATAGA: the “PBM 8-mer E-score” value came to -0.0903 ± 0.024.
In the case of CTGTTGCA it was 0.0892 ± 0.013; in that of CCGACCGA, -0.158 ± 0.039; in that of AAATGTGG, 0.245 ± 0.048.
With ACGCTAAA, the “PBM 8-mer E-score” value is -0.0749 ± 0.18.
As for CGACCAGC, the “PBM 8-mer E-score” value is -0.0396 ± 0.11.
The figure for CATAATTA is 0.236 ± 0.025; for ATAACATC it is 0.187 ± 0.028.
Turning to ATAACATG, the “PBM 8-mer E-score” value stood at 0.231 ± 0.01.
Take CCACGTGG: the “PBM 8-mer E-score” value was determined as 0.4957 ± 0.00063.
As for AACCATTA, the “PBM 8-mer E-score” value was 0.318 ± 0.052.
The figure for GGATAAAA is 0.116 ± 0.12; for ACGTGACT it is 0.282 ± 0.0038; for GAATAAAA it is 0.184 ± 0.097.
The figure for CTTATAGC is -0.0275 ± 0.032; for AGGTGACG it is -0.053 ± 0.045.
With TGCATGCA, the “PBM 8-mer E-score” value is 0.201 ± 0.039.
In the case of AAAATATG it was 0.21 ± 0.0022; in that of AAATCAAC, 0.129 ± 0.0028; in that of ACACATCT, 0.0507 ± 0.12.
Take AACACGTC: the “PBM 8-mer E-score” value is 0.0692 ± 0.09.
Take GAACCAGC: the “PBM 8-mer E-score” value was found to be -0.132 ± 0.07.
In the case of CGCAGCCA it was -0.117 ± 0.093.
With TGATATAA, the “PBM 8-mer E-score” value was 0.155 ± 0.021.
On to TACGTGCA, for which the “PBM 8-mer E-score” value was 0.126 ± 0.094.
Regarding GAATTCTA, the “PBM 8-mer E-score” value is -0.07 ± 0.14.
In the case of CATGTAGA it was 0.193 ± 0.018; in that of AAAATGAC, 0.174 ± 0.013; in that of GACAGTAC, 0.0423 ± 0.12.
With CGTACAAC, the “PBM 8-mer E-score” value was 0.112 ± 0.047.
The figure for AGAAGCAT is 0.135 ± 0.018; for CACACAAA it is 0.103 ± 0.13; for ATCATGTG it is 0.264 ± 0.022.
In the case of ATTAACGG it was 0.153 ± 0.089; in that of GATAAAAC, 0.141 ± 0.1.
In the case of ATTGTAGA it was 0.302 ± 0.0094; in that of AGACAACT, 0.0555 ± 0.044.
As for GTAATCAC, the “PBM 8-mer E-score” value was -0.0619 ± 0.076.
In the case of CATCAAAA it was 0.0623 ± 0.033.
For GATGGCAA, the “PBM 8-mer E-score” value was 0.158 ± 0.091.
With TGAGATCA, the “PBM 8-mer E-score” value is -0.0342 ± 0.1.
Turning to TGTGGAAA, the “PBM 8-mer E-score” value worked out at 0.249 ± 0.072.
The figure for ATAATCAC is 0.04 ± 0.043.
In the case of GCACAGGC it was -0.146 ± 0.038; in that of ATATTACC, 0.267 ± 0.029; in that of ACCCTGTC, -0.0879 ± 0.17.
The figure for GTGGTGCA is 0.0246 ± 0.1; for GTACATAA it is 0.236 ± 0.0032; for AATTATCG it is 0.132 ± 0.064.
CTTATGAA: the “PBM 8-mer E-score” value was 0.0318 ± 0.11.
In the case of ATACTGTG, the “PBM 8-mer E-score” value is 0.012 ± 0.036.
The figure for CGTATACC is -0.109 ± 0.063; for ACACAGAC it is 0.00286 ± 0.095.
In the case of CACGGTAG it was -0.0473 ± 0.022; in that of GGACCTCC, -0.149 ± 0.028; in that of AACAATAA, 0.213 ± 0.15.
Regarding ACAGCATG, the “PBM 8-mer E-score” value was 0.305 ± 0.01.
In the case of GCGTTATA it was 0.108 ± 0.025.
The figure for GCACACGA is 0.121 ± 0.081; for TCACACGA it is 0.0202 ± 0.039; for AAATGATA it is 0.197 ± 0.029.
With CAGGTGCG, the “PBM 8-mer E-score” value turned out to be -0.186 ± 0.068.
As to GGATGACA, the “PBM 8-mer E-score” value came out at -0.00576 ± 0.064.
In the case of GATACCAC it was 0.0906 ± 0.0058; in that of AGTTAACA, 0.0439 ± 0.0024; in that of ACATTGTA, 0.153 ± 0.06.
ATCACGTG: the “PBM 8-mer E-score” value was 0.481 ± 0.006.
Consider CCCAGTTA, for which the “PBM 8-mer E-score” value was -0.0517 ± 0.012.
In the case of CCATTTTA it was 0.0902 ± 0.15; in that of CATGCATG, 0.261 ± 0.073; in that of GTGGGGAA, 0.205 ± 0.11.
In the case of ACAAAAAC it was 0.215 ± 0.07; in that of AGCACGTC, -0.118 ± 0.093; in that of AATGCAAT, 0.237 ± 0.029.
The figure for ATAACAAT is 0.168 ± 0.0023.
With TATTATCA, the “PBM 8-mer E-score” value is 0.2 ± 0.026.
Turning to ATGTGCAG, the “PBM 8-mer E-score” value was determined as 0.0828 ± 0.0059.
The figure for CATGCTCA is 0.281 ± 0.034.
CACCTGGC: the “PBM 8-mer E-score” value amounted to 0.0136 ± 0.041.
GAATTGCA: the “PBM 8-mer E-score” value was 0.06 ± 0.059.
On to CGCTGTGA, for which the “PBM 8-mer E-score” value is -0.0883 ± 0.11.
